The results in this text go back to PubChem BioAssay (Tox21).

Results filed as inconclusive are left out. Where a call stands in place of a potency, no number is given. Activity calls are given as the source filed them. Unless noted, calls come from the whole dose curve; as a rule, active = well fitted cell-killing curve with a large enough effect in the repeat runs (not every such curve was filed as active); inconclusive = weak or mixed curves, or effect the other way; inactive = no such curve, though single readings can be large or run the other way.

Chain of Bile acid receptor (Homo sapiens) (Q96RI1 whole entry, looked up): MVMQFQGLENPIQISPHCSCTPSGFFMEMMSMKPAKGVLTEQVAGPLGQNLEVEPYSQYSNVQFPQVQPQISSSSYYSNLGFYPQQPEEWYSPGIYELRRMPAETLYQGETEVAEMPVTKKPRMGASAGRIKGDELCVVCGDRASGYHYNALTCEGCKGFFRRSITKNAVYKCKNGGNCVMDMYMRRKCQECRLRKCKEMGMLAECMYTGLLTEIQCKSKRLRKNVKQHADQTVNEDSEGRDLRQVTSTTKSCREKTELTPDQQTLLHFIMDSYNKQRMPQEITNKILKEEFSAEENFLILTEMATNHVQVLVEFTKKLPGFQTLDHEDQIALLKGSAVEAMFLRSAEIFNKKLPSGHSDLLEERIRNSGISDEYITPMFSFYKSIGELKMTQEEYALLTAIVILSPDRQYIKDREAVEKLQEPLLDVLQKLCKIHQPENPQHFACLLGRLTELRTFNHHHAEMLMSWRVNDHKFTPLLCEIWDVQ

In one experiment the target is Bile acid receptor (Homo sapiens) (UniProt Q96RI1). In words: qHTS assay to identify small molecule agonists of the farnesoid-X-receptor (FXR) signaling pathway (AID 743220; active = well fitted activation curve with a large enough effect in the signal ratio in the repeat runs, not every such curve was filed as active; the % refers to the signal ratio). Conditions: HEK293T FXR-UAS-bla, beta-lactamase FRET ratio, 16 h; series mostly up to 62.6 µM. An outline of the steps:
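FXR-UAS-bla HEK 293T cells carrying a UAS-driven beta-lactamase reporter were plated for 5 h at 37C/5% CO2, then exposed to DMSO-dissolved Tox21 10K compounds for 16 h at 37C. A LiveBLAzer B/G FRET substrate was loaded for 2 h at room temperature before fluorescence reading.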
In general terms: In qHTS, concentration-response curves come from the screen itself.
On to `CC(=O)Oc1ccc2c(c1)CC[C@@H]1[C@@H]2CC[C@]2(C)[C@@H](O)CC[C@@H]12`, for which the Potency result is “inactive”.

For the compound `CC(N)CN` (stereo unspecified), the Potency entry is “inactive”.

In the case of `CC(C)CCCC(=O)O`, the Potency result was “inactive”.

In the case of `COCCOC`, the Potency result is “inactive”.

In the case of `CC1C2CC(CC2C2CCCC(O)C2)C1(C)C` (stereo unspecified), the Potency entry is “inactive”.

Consider `O=C(CS)OCCOC(=O)CS`, for which the Potency entry is “inactive”.

For the compound `Cc1occc1C(=O)Nc1ccc(C(=O)N2CCC(F)(F)/C(=C\C(=O)N3CCC(N4CCCCC4)CC3)c3ccccc32)cc1`, the Potency result was “inactive”.

For the compound `Cc1nccn1-c1ccc(Sc2cccc(C3(C(N)=O)CCOCC3)c2)cc1`, the Potency result was “inactive”.

For `CO[C@@]12[C@H](COC(N)=O)C3=C(C(=O)C(C)=C(N)C3=O)N1C[C@@H]1N[C@@H]12`, the Potency entry was “inactive”.

For `CC(C)(C)CC(C)(C)c1ccc(OCCO)cc1`, the Potency entry is “inactive”.

Regarding `O=C(c1ccc(O)cc1)c1ccc(Cl)cc1`, the Potency result was “inactive”.

`CO[C@H]1C=CO[C@@]2(C)Oc3c(C)c(O)c4c(O)c(c5c(c4c3C2=O)=NC2(CCN(CC(C)C)CC2)N=5)NC(=O)/C(C)=C\C=C/[C@H](C)[C@H](O)[C@@H](C)[C@@H](O)[C@@H](C)[C@H](OC(C)=O)[C@@H]1C`: the Potency result is “inactive”.

In the case of `CC(C)(O)c1ccccc1CC[C@@H](SCC1(CC(=O)O)CC1)c1cccc(/C=C/c2ccc3ccc(Cl)cc3n2)c1`, the Potency entry was “inactive”.

On to `CC#N`, for which the Potency entry is “inactive”.

With `CCCCCCCCCCOS(=O)(=O)O`, the Potency entry was “inactive”.

Turning to `NC(=O)N(O)[C@@H]1COc2cc(OCc3ccccc3)ccc21`, the Potency entry is “inactive”.

For `C[Si](NC1CCCCC1)(NC1CCCCC1)NC1CCCCC1`, the Potency result is “inactive”.

For `CCCCCCOC(=O)C(C)C`, the Potency result was “inactive”.

Tested on in the next experiment: not listed separately
In words: qHTS assay to identify small molecule antagonists of the farnesoid-X-receptor (FXR) signaling pathway - cell viability counter screen (AID 743221). Note: nearly all actives have a fitted effect of over 50% in size. Note: potency is the fitted concentration of half-maximal effect. Conditions: FXR-bla HEK293T viability, CellTiter-Glo luminescence, 16 h; series mostly up to 62.6 µM. An outline of the steps:
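In GeneBLAzer FXR-UAS-bla HEK 293T cells stimulated with 50 uM chenodeoxycholic acid (final), compounds acted for 16 h at 37 C. Viability was assessed afterwards by CellTiter-Glo luminescence.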
Take `CC(=O)Oc1ccc2c(c1)CC[C@@H]1[C@@H]2CC[C@]2(C)[C@@H](O)CC[C@@H]12`: the Potency entry was “inactive”.

With `CC(N)CN` (stereo unspecified), the Potency result was “inactive”.

For `Cc1cc(OI)c(C(C)C)cc1-c1cc(C(C)C)c(OI)cc1C`, the Potency entry was “inactive”.

For the compound `CCc1nn(CCCN2CCN(c3cccc(Cl)c3)CC2)c(=O)n1CCOc1ccccc1`, the Potency result is “inactive”.

Regarding `CCN(Cc1cccc(S(=O)(=O)O)c1)c1ccc(C(=C2C=CC(=[N+](CC)Cc3cccc(S(=O)(=O)[O-])c3)C=C2)c2ccccc2)cc1`, the Potency result is “inactive”.

For the compound `O=C(CCCN1CCN(c2ccc(F)cc2)CC1)NC1c2ccccc2CSc2ccccc21` (stereo unspecified), the Potency was 26.6 µM (active).

Consider `C=CCNc1nc(NCC=C)nc(N2CCN(C(c3ccc(F)cc3)c3ccc(F)cc3)CC2)n1`, for which the Potency entry is “inactive”.

Take `CC(C)CCCC(=O)O`: the Potency entry is “inactive”.

`COCCOC`: the Potency entry is “inactive”.

Turning to `O=C(CS)OCCOC(=O)CS`, the Potency result was “inactive”.

As to `CCCc1c(OCCCOc2ccc(OCC(=O)O)cc2)ccc(C(C)=O)c1O`, the Potency result is “inactive”.

With `Cc1occc1C(=O)Nc1ccc(C(=O)N2CCC(F)(F)/C(=C\C(=O)N3CCC(N4CCCCC4)CC3)c3ccccc32)cc1`, the Potency entry was “inactive”.

In the case of `O=C1OCCN1/N=C/c1ccc([N+](=O)[O-])o1`, the Potency entry was “inactive”.

As to `COC(OC)(C(=O)c1ccccc1)c1ccccc1`, the Potency entry is “inactive”.

For `CO/N=C1\CN(c2nc3c(cc2F)c(=O)c(C(=O)O)cn3C2CC2)CC1CN` (stereo unspecified), the Potency entry is “inactive”.

For the compound `CC(C)C(OC(=O)c1ccccc1)C(C)(C)COC(=O)c1ccccc1` (stereo unspecified), the Potency entry was “inactive”.

Take `CC(C)(CCl)c1ccccc1`: the Potency entry was “inactive”.

Regarding `Cc1nccn1-c1ccc(Sc2cccc(C3(C(N)=O)CCOCC3)c2)cc1`, the Potency entry was “inactive”.

On to `CC[C@@H]([C@H](C)O)n1ncn(-c2ccc(N3CCN(c4ccc(OC[C@@H]5CO[C@@](Cn6cncn6)(c6ccc(F)cc6F)C5)cc4)CC3)cc2)c1=O`, for which the Potency is 29.8 µM (active).

As for `CO[C@@]12[C@H](COC(N)=O)C3=C(C(=O)C(C)=C(N)C3=O)N1C[C@@H]1N[C@@H]12`, the Potency result was “inactive”.

Consider `Cc1ccc(S)cc1`, for which the Potency result was “inactive”.

As for `CCCOCCOCCO`, the Potency result is “inactive”.

On to `CC(C)c1nnc2ccc(-c3ocnc3-c3cc(F)ccc3F)cn12`, for which the Potency entry was “inactive”.

In the case of `O=C(CCCCCCC(=O)Nc1ccccc1)NO`, the Potency entry was “inactive”.

For `O=C(c1ccc(O)cc1)c1ccc(Cl)cc1`, the Potency entry was “inactive”.

Regarding `CC(C)(O)c1ccccc1CC[C@@H](SCC1(CC(=O)O)CC1)c1cccc(/C=C/c2ccc3ccc(Cl)cc3n2)c1`, the Potency entry was “inactive”.

With `NC(=O)Cn1c(=O)cc(CCN2CCN(c3nccc4sccc34)CC2)c2ccc(F)cc21`, the Potency result is “inactive”.

As to `O=Cc1c(Cl)cccc1Cl`, the Potency entry is “inactive”.

In the case of `CC#N`, the Potency result was “inactive”.

Take `CCCCCCCCCCOS(=O)(=O)O`: the Potency entry is “inactive”.

In the case of `NC(=O)N(O)[C@@H]1COc2cc(OCc3ccccc3)ccc21`, the Potency entry was “inactive”.

With `OCC1CC=CCC1` (stereo unspecified), the Potency result is “inactive”.

Take `CCCCCCOC(=O)C(C)C`: the Potency entry is “inactive”.

In a further experiment the target is Vitamin D3 receptor (Homo sapiens) (UniProt P11473). Description: qHTS assay to identify small molecule agonists of the vitamin D receptor (VDR) signaling pathway (AID 743222; calls by dose curve). Conditions: HEK293T VDR-UAS-bla, beta-lactamase FRET ratio, 16 h; series mostly up to 63.5 µM. The essentials: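 Fluorescence from cleaved LiveBLAzer B/G FRET substrate served as readout. VDR-bla cells had been treated 16 h at 37C with test compounds in DMSO, following a 4 h settling period, and substrate was loaded for 2 h at RT.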
Chain of Vitamin D3 receptor (Homo sapiens) (P11473 whole entry, looked up): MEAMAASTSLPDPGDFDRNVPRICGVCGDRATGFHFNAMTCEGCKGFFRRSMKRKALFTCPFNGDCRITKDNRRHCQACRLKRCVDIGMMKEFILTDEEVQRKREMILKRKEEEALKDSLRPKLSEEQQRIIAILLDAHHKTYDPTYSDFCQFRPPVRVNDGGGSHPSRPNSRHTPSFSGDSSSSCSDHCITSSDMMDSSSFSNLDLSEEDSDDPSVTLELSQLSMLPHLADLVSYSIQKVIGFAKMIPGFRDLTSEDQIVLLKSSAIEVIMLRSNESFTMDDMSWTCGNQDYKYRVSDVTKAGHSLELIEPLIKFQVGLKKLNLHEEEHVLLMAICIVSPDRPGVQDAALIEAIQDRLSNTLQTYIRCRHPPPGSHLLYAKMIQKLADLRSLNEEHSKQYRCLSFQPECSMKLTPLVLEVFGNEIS
Turning to `CC(=O)Oc1ccc2c(c1)CC[C@@H]1[C@@H]2CC[C@]2(C)[C@@H](O)CC[C@@H]12`, the outcome was inactive.

In the case of `COc1cc2ncnc(Nc3ccc(F)c(Cl)c3)c2cc1OCCCN1CCOCC1`, the outcome was inactive.

As for `C=CCNc1nc(NCC=C)nc(N2CCN(C(c3ccc(F)cc3)c3ccc(F)cc3)CC2)n1`, the outcome was inactive.

Consider `CC(C)CCCC(=O)O`, for which the outcome was inactive.

`COCCOC`: the outcome was inactive.

Consider `CC1C2CC(CC2C2CCCC(O)C2)C1(C)C` (stereo unspecified), for which the result was inactive.

As to `O=C(CS)OCCOC(=O)CS`, the result was inactive.

As to `CCCCCCCCCCCC[N+](C)(C)CC(=O)[O-]`, the result was inactive.

As to `Cc1occc1C(=O)Nc1ccc(C(=O)N2CCC(F)(F)/C(=C\C(=O)N3CCC(N4CCCCC4)CC3)c3ccccc32)cc1`, the result was inactive.

On to `O=C1OCCN1/N=C/c1ccc([N+](=O)[O-])o1`, for which the result was inactive.

Consider `COC(OC)(C(=O)c1ccccc1)c1ccccc1`, for which the result was inactive.

Regarding `O=C(Nc1ccc([N+](=O)[O-])cc1)Nc1ccc([N+](=O)[O-])cc1`, the result was inactive.

Turning to `CC(C)(CCl)c1ccccc1`, the outcome was inactive.

Turning to `CC[C@@H]([C@H](C)O)n1ncn(-c2ccc(N3CCN(c4ccc(OC[C@@H]5CO[C@@](Cn6cncn6)(c6ccc(F)cc6F)C5)cc4)CC3)cc2)c1=O`, the outcome was inactive.

`O=C(c1ccc(O)cc1)c1ccc(Cl)cc1`: the outcome was inactive.

Regarding `CC(C)(O)c1ccccc1CC[C@@H](SCC1(CC(=O)O)CC1)c1cccc(/C=C/c2ccc3ccc(Cl)cc3n2)c1`, the outcome was inactive.

With `O=Cc1c(Cl)cccc1Cl`, the outcome was inactive.

For the compound `OCC1CC=CCC1` (stereo unspecified), the result was inactive.

For `C[Si](NC1CCCCC1)(NC1CCCCC1)NC1CCCCC1`, the result was inactive.

Turning to `CCCCCCOC(=O)C(C)C`, the result was inactive.
